KB-3-1 cytotox = KB-3-1 parental cell cytotoxicity; KB-3-1 viability, CellTiter-Glo ATP luminescence, 72 h; Potency, µM (titrated, usually from 46.1 µM), hits mostly cytotoxic; 1.4% of 400,000 active; AID 1347075; further: on the % scale 0 is the no-effect control and ±100 the full control effect; nearly all actives have a fitted effect of over 60% in size
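KB-3-1 cells, DMEM (no phenol red) + 10% FBS; compound by pin transfer, 72 h, 37 °C. Readout: CellTiter-Glo luminescence after 10 min. Data normalized, curve-fitted.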
KB-V1 cytotox = KB-V1 MDR subline cytotoxicity; KB-V1 MDR cells viability, CellTiter-Glo, 72 h; Potency, µM (top dose mostly 46.1 µM), hits mostly cytotoxic; 3.4% of 400,000 active; further: on the % scale 0 is the no-effect control and ±100 the full control effect; nearly all actives have a fitted effect of over 60% in size
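Potencies derive from concentration-effect curves fitted to normalized luminescence (CellTiter-Glo) of KB-V1 cells treated for 72 h at 37 degrees C in phenol-red-free DMEM containing 10% FBS.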
ELG1 repair inh = ELG1-dependent DNA repair inhibition. HEK293T ELG1-luciferase reporter, luminescence, 16 h; DNA damage induced by 5-fluorouridine. Potency, µM (doses to about 46.1 µM), without a hit: at the top dose activity change, negative = inhibition, usual class: inhibitors. 2.3% of 330,000 active; further: on the % scale 0 is the no-effect control and ±100 the full control effect; nearly all actives have a fitted effect of over 55% in size
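Luminescence from the luciferase reporter, measured 30 min after ONE-Glo reagent at room temperature, was the read-out. Beforehand, 2,000 cells per well were exposed for 16 hr at 37 °C to 5-fluorouridine together with compound or vehicle.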
MCF10A rerep = inducers of DNA re-replication in MCF 10A breast cells | MCF 10A DNA re-replication, Hoechst nuclear intensity, 48 h | Potency, µM (doses to about 46.1 µM), for the others: top-dose activity, positive = re-replication, hits mostly activators | 2.9% of 350,000 active | AID 624296; further: % of control where 0% means no effect; nearly all actives have a fitted effect of over 50% in size
SW480 rereplic = DNA re-replication induction in SW480 cells; SW480 DNA re-replication, Hoechst DNA content imaging, 48 h; Potency, µM (highest dose often 46.1 µM), inactives show at the highest dose re-replication activation, actives largely listed as activators; 1.8% of 340,000 active; AID 624297; further: % of control where 0% means no effect; nearly all actives have a fitted effect of over 55% in size
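Quantitative HTS format with DMSO vehicle controls; 48 hr drug incubation at 37 C, then 40 min Hoechst staining and scanning imager measurement at 405 nm excitation.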
Numbers without * were called inactive; i = inactive; u = inconclusive; x = not tested or not shown; [ ] = dose if it differs, or a comment. An excerpt weighted towards active compounds, which were near 8.1% of everything screened. The call rests on the fitted dose curve; in most records, active means well fitted curve in the direction sought with a large enough effect; inconclusive means small, poorly fitted or top-dose-only effect, or another doubt; inactive means no such curve, though single readings can be large; an effect the other way counts as inactive or inconclusive. Potency means the concentration at half of the fitted maximal effect.

SMILES	KB-3-1 cytotox	KB-V1 cytotox	ELG1 repair inh	MCF10A rerep	SW480 rereplic
COc1ccc(CCNC(=O)CCCCn2c(=O)c3ccccc3n(Cc3ccc(Cl)cc3)c2=O)cc1OC	i	i	x	x	x
N=c1oc2ccc(Br)cc2cc1C(=O)NCc1ccccc1	i	i	3%	-2%	0%
CCn1c(SCC(=O)NC2CCCCC2)nnc1-c1cccnc1	i	i	6%	u	u
O=C(CCN1C(=O)c2ccccc2C1=O)N1CCN(Cc2ccc(Cl)cc2Cl)CC1	i	15µM*	-27%	16%	5%
Cc1ccc(NC(=S)Nc2ccc(C(C)C)cc2)cc1S(=O)(=O)N1CCCCCC1	i	15µM*	12µM*	u	u
COc1ccc(-c2nc(N)nc(C)c2Oc2ccccc2Br)c(O)c1	u	u	u	15µM*	u
CCOC(=O)c1nnc(-c2ccc(C)cc2)nc1Sc1ccccc1Cl	u	i	0%	7.3µM*	-4%
COc1ccc(C2CC(c3ccc(C(F)(F)F)cc3)=NN2c2ccc(S(N)(=O)=O)cc2)cc1 (configuration not stated)	u	i	1%	u	0.52µM*
Cc1ccc2nsnc2c1S(=O)(=O)N1CCN(CCc2ccccc2)CC1	u	12µM*	u	16%	1%
COc1cc(OC)cc(C(=O)N[C@H](C(=O)OCC(=O)Nc2ccc(C)cc2C)C(C)C)c1	u	i	u	14%	6%
COc1ccc(S(=O)(=O)N2CCOc3ccccc32)cc1	i	i	u	4.6µM*	5.8µM*
CCOC(=O)N1CCN(C(=O)CSc2ccc(C(=O)OC)cc2[N+](=O)[O-])CC1	i	i	3%	2%	-16%
COC1OC(COCc2ccccc2)C(N)C(OCc2ccccc2)C1OCc1ccccc1 (configuration not stated)	i	i	x	8%	12%
COc1ccc(C(C#N)=Cc2ccc(OC)c(OC)c2)cc1	i	i	x	x	x
c1ccc(-c2nnc(-c3ccccc3)o2)cc1	i	i	u	20%	5%
CCOc1ccsc1C(=O)OC	i	i	1%	0%	3%
COc1ccc(OC)c(NC(=O)C(=O)NNC(=O)C23CC4CC(CC(C4)C2)C3)c1	i	u	29µM*	1%	-4%
Cc1ccc(-c2cc(C(=O)N(C)Cc3cnn(C)c3C)c3cc(Br)ccc3n2)cc1	u	u	5.8µM*	16µM*	9%
O=C(CCl)Nc1cccc(S(=O)(=O)N2CCCCCC2)c1	16µM*	23µM*	u	u	13µM*
Cn1c(=O)c2c(ncn2CC(=O)Nc2nc(-c3ccccc3Cl)cs2)n(C)c1=O	u	21µM*	-13%	14%	5%
CC(=O)C1=C(O)CCC1=NCCc1ccccc1	i	i	1%	21µM*	u
CN(CC(=O)Nc1ccncc1)S(=O)(=O)c1ccc(Br)cc1	i	21µM*	u	25%	u
COc1cccc(/C=C2\CCc3ccccc3C2=O)c1	i	i	u	-2%	0%
Cc1nn(Cc2ccc(C(=O)NN)o2)c(C)c1Cl	i	i	u	u	u
CCc1cc2cc(C(=O)N3CCN(Cc4ccccc4)CC3)sc2s1	21µM*	15µM*	x	u	-8%
SMILES	KB-3-1 cytotox	KB-V1 cytotox	ELG1 repair inh	MCF10A rerep	SW480 rereplic
O=C(NCC(c1ccco1)N1CCCC1)c1ccc(Cl)c(S(=O)(=O)N2CCc3ccccc32)c1 (configuration not stated)	2.3µM*	1.6µM*	u	u	u
CN(C1CCCCC1)S(=O)(=O)c1cn(C)c(=O)n(C)c1=O	i	i	18%	0%	-7%
Cc1cc2nn(-c3ccc(F)cc3)nc2cc1NC(=O)c1cccc2c(Cl)cccc12	i	i	x	x	x
CCCCOC(=O)c1ccc(NC(=O)CSc2nc3c(c(=O)[nH]2)CCCC3)cc1	i	i	x	x	x
c1ccc2c(c1)oc1c(Nc3ccc(CN4CCOCC4)cc3)ncnc12	u	18µM*	u	16µM*	9%
CCc1cc(=O)oc2cc(OCC(=O)NCc3ccccn3)ccc12	i	i	10%	u	12µM*
CC(=O)N1CCN(C(=S)Nc2ccc(SC(F)F)cc2)CC1	i	21µM*	-3%	11%	2%
O=C1C=C(c2ccc(-c3ccccc3)cc2)C[C@@H](c2ccc3c(c2)OCO3)C1	i	u	15%	23%	-10%
CCOC(=O)Cc1csc(Nc2ccc(Cl)cc2)n1	i	i	u	-2%	6%
Cn1c(-c2ccc(C#N)cc2)c(C#Cc2ccccc2)c2ccccc21	i	i	x	u	1.3µM*
COCCNC(=O)C1CCCN(Cc2ccccc2F)CC1 (configuration not stated)	i	i	x	x	x
COc1c(CC=C(C)C)c(O)cc2oc(=O)c3c4ccc(O)cc4oc3c12	i	u	x	18µM*	u
COc1ccc(-c2ccc(OC)c([C@H]3[C@H]4C=CC[C@@H](C)[C@@H]4C(=O)N3Cc3ccccc3)c2)cc1OC	i	i	-20%	7%	-36%[9.22 µM]
Cc1ccnc(SCC(=O)N2CCCc3ccccc32)n1	i	i	18%	0%	-39%
CC(=O)c1c(C)[nH]c(C(=O)OCC(=O)N2CC(C)OC(C)C2)c1C (configuration not stated)	i	i	28%	-3%	-4%
Cc1ccc(NC(=O)c2ccc3c(c2)OCO3)cc1S(=O)(=O)N1CCOCC1	i	i	18µM*	0%	-2%
COc1ccc2c(c1)[C@H]1[C@H](CO2)[C@H](c2ccccc2)[C@]2(C)C(=O)Nc3ccccc3C(=O)N12	u	u	u	29µM*	u
O=C(Nc1cccc(-c2nn[nH]n2)c1)c1csc2c1CCCC2	i	i	21%	1%	-5%
O=C(O)CSc1nc(-c2ccc(Cl)cc2)nc2c1oc1ccccc12	i	i	-14%	23µM*	165%
CC(C)c1ccc([C@@H]2O[C@H](C)CC3=C2C(=O)OC(C)(C)O3)cc1	i	i	x	x	x
COc1ccc(C2=NOC(C(=O)NCc3ccccc3)C2)cc1 (configuration not stated)	7.3µM*	7.3µM*	26%	0.37µM*	2.6µM*
Cc1[nH]c2ccccc2c1C(=O)C(=O)N1CCN(c2ccccc2Cl)CC1	i	i	16%	u	-12%
COc1ccc(-c2csc3ncnc(N4CCN(c5ccccc5[N+](=O)[O-])CC4)c23)cc1	x	x	5.2µM*	16µM*	u

Compound activity: PubChem, National Center for Advancing Translational Sciences (NCATS)
